# Test results reported in PubChem BioAssay (NCATS).
# Results filed as inconclusive are left out. Where a call stands in place of a potency, no number is given. The source made the active and inactive calls. Calls come from the whole dose curve; as a rule, active = well fitted inhibition curve with a large enough effect; inconclusive = small, poorly fitted or top-dose-only effect; inactive = flat fitted curve, though single readings scatter.
# Biological target: Phospholipid hydroperoxide glutathione peroxidase GPX4 (Homo sapiens) (UniProt P36969)
# Sequence (P36969 whole entry, looked up): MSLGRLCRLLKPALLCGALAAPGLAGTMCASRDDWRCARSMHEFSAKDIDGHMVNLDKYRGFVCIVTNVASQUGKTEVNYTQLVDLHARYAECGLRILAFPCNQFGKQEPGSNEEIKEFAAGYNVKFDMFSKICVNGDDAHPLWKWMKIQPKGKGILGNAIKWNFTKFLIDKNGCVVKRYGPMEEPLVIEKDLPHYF
# Assay: Primary qHTS Assay for Inhibitors of Recombinant Selenoprotein Glutathione Peroxidase 4 (GPX4) (AID 1845192); note: nearly all actives have a fitted effect of over 65% in size
# Details: recombinant GPX4, GR-coupled NADPH fluorescence, 15 min; series mostly up to 50 µM
# Summary of the method: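 NADPH consumption followed by fluorescence at 340/450 nm, t=0 and after 15 min at room temperature. Reaction started with cumene hydroperoxide (0.5 mM final) after 30 min compound–GPX4 preincubation; final 200 nM GPX4, 100 nM GR, 1 mM GSH, 0.5 mM NADPH.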
row,SMILES,Potency
1,COc1ccc(CCN(C)CCCOc2nsc(-c3ccccc3)n2)cc1OC,inactive
2,COc1cc2c(Nc3cc(F)c(Cl)c(Cl)c3)ncnc2cc1OCC1CCCN(C)CCC1,inactive
3,CC1(C)CC[C@]2(C(=O)O[C@@H]3O[C@H](CO)[C@@H](O)[C@H](O)[C@H]3O)CC[C@]3(C)C(=CCC4[C@@]5(C)CC[C@H](O[C@@H]6O[C@H](C(=O)O)[C@H](O)[C@H](O)[C@H]6O)C(C)(C)C5CC[C@]43C)[C@@H]2C1 (stereo not given in full),inactive
4,CC(C)(C[C@@](O)(Cc1cc2ccncc2[nH]1)C(F)(F)F)c1cc(F)ccc1O,inactive
5,CC[C@H]1CN(c2nc(N)c(C(N)=O)nc2Cl)CCN1C1CCN(Cc2ccc(Cl)cc2)CC1,inactive
6,CN1CCN(Cc2ccc(NC(=O)Cc3ccc(Oc4cc(NC(=O)C5CC5)ncn4)cc3)cc2C(F)(F)F)CC1,inactive
7,COc1ccc(CCc2nc3c(C)c(-c4c(C)noc4C)c(C)cc3n2CCN2CCOCC2)cc1,inactive
8,Cc1nnc(C[C@@H]2C=C(c3ccc(Cl)cc3)c3ccccc3-n3c(C)nnc32)o1,inactive
9,O=C(O)CSc1cc(NS(=O)(=O)c2ccc(Br)cc2)c2ccccc2c1O,inactive
10,CC(=O)OC/C(=C/C(=O)O)CC[C@@H]1C(C=O)=CC[C@@H]2C(C)(C)CCC[C@@]12C,inactive
11,CN(C)CC1CCn2c(c(C3=C(c4cn(C)c5ccccc45)C(=O)NC3=O)c3ccccc32)C1 (stereo not given),inactive
12,Nc1ncnc2c1c(-c1ccc(Oc3ccccc3)cc1)nn2[C@@H]1CCCNC1,inactive
13,CC(=O)[C@H]1CC[C@H]2[C@@H]3CC=C4C[C@@H](OS(=O)(=O)O)CC[C@]4(C)[C@H]3CC[C@]12C,inactive
14,Cc1cc(NC(=O)c2cccc(NC(=O)/C=C/CN(C)C)c2)ccc1Nc1nccc(-c2cccnc2)n1,inactive
15,COc1ccc(NC(=O)c2ccc(-c3ccc(C(=N)N)cc3C)cc2)cc1N1CCN(C)CC1,inactive
16,COC(=O)CC1OC(C)C2=C(O)c3c(O)cccc3C(=O)C23OC13 (stereo not given),inactive
17,N#Cc1ccc(Nc2nc(-c3ccc(O)cc3O)cs2)cc1C(F)(F)F,inactive
18,Cc1nc(C#Cc2ccnc(Cl)c2)c(C)n1-c1ccc(F)cc1,inactive
19,CCCc1cc2c(N3CCN(C4=NCC(C)(C)S4)CC3)ncnc2s1,inactive
20,CCNC(=O)C#Cc1ccc2c(C(=Nc3ccc(CN(C)C)cc3)c3ccccc3)c(O)[nH]c2c1,inactive
21,COc1cccc(-c2cn(-c3ccc(CCN4CCC(O)CC4)cc3)c3ncnc(N)c23)c1,inactive
22,Nc1nc(NC2CC2)cc(-c2cccc(Cl)c2Cl)n1,inactive
23,O=C(Nc1ccc(C(F)(F)F)cn1)N1CCN(c2ncccc2C(F)(F)F)CC1,inactive

# Biological target: Luciferin 4-monooxygenase (Photinus pyralis) (UniProt P08659)
# Assay: Primary firefly luciferase (FLuc) qHTS assay for identification of artifact compounds. (AID 1845220); note: nearly all actives have a fitted effect of over 60% in size
# Details: purified firefly luciferase, luminescence, 5 min; series mostly up to 54.1 µM
# Summary of the method: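 FLuc 10 nM; luciferin 10 uM; ATP 10 uM; Tris-acetate pH 7.6, Mg-acetate 10 mM; 15 min RT preincubation; 5 min reaction; luminescence.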
row,SMILES,Potency
1,O=S1(=O)CCN(Cc2cc(NCC3CCOCC3)c3[nH]c(-c4ccccc4)cc3c2)CC1,inactive
2,O=C(c1ccccc1)c1c(O)cc(O)cc1O[C@@H]1O[C@H](CO)[C@@H](O)[C@H](O)[C@H]1O,inactive
3,CC(C)C[C@H](CO)Nc1nc(S[C@@H](C)c2ccccc2)nc2nc(N)sc12,inactive
4,O=C(c1ccc(Cl)cc1)N1CCN(c2ccnc3cc(Cl)ccc23)CC1,inactive
5,Cc1c[nH]c2ncnc(N3CCC(CN)(C(=O)Nc4cccc(OC(=O)N(C)C)c4)CC3)c12,inactive
6,C=CC(=O)Nc1cccc(Nc2nc(Nc3ccc(OCCOC)cc3)ncc2F)c1,inactive
7,Cc1c(OCc2cccc(-c3ccc(C(=O)O)cc3)c2)cc2c(c1C)C(=O)C(C1CCCC1)C2 (stereo not given),inactive
8,COc1c(CCC(=O)O)cccc1O[C@@H]1O[C@H](CO)[C@@H](O)[C@H](O)[C@H]1O,inactive
9,C[C@]12CC[C@@H]3c4ccc(O)c(O)c4CC[C@H]3[C@@H]1CCC2=O,inactive
10,CCOC(=O)N1CCC(CN(Cc2ccc(Cl)cc2)Cc2ccc([N+](=O)[O-])s2)C1 (stereo not given),inactive
11,C=C1C(OC2OC(CO)C(O)C(O)C2O)CC2C(C)(C)C(O)CCC2(C)C1CC/C(C)=C\COC(=O)CC(=O)O (stereo not given),inactive
12,Fc1ccc2c(CCNCc3cccc(OCC(F)(F)C(F)F)c3)c[nH]c2c1,inactive
13,Cc1[nH]c(/C=C2\C(=O)Nc3ccc(S(=O)(=O)N(C)c4cccc(Cl)c4)cc32)c(C)c1C(=O)N1CCN(C)CC1,inactive
14,CCn1c2ccccc2c2cc(Nc3ccnc(NCCCN4CCOCC4)n3)ccc21,inactive
15,COc1ccc(CCN(C)CCCOc2nsc(-c3ccccc3)n2)cc1OC,inactive
16,COc1cc2c(Nc3cc(F)c(Cl)c(Cl)c3)ncnc2cc1OCC1CCCN(C)CCC1,inactive
17,CC1(C)CC[C@]2(C(=O)O[C@@H]3O[C@H](CO)[C@@H](O)[C@H](O)[C@H]3O)CC[C@]3(C)C(=CCC4[C@@]5(C)CC[C@H](O[C@@H]6O[C@H](C(=O)O)[C@H](O)[C@H](O)[C@H]6O)C(C)(C)C5CC[C@]43C)[C@@H]2C1 (stereo not given in full),inactive
18,CC(C)(C[C@@](O)(Cc1cc2ccncc2[nH]1)C(F)(F)F)c1cc(F)ccc1O,inactive
19,CC[C@H]1CN(c2nc(N)c(C(N)=O)nc2Cl)CCN1C1CCN(Cc2ccc(Cl)cc2)CC1,inactive

row,SMILES,Potency
1,CN1CCN(Cc2ccc(NC(=O)Cc3ccc(Oc4cc(NC(=O)C5CC5)ncn4)cc3)cc2C(F)(F)F)CC1,inactive
2,COc1ccc(CCc2nc3c(C)c(-c4c(C)noc4C)c(C)cc3n2CCN2CCOCC2)cc1,inactive
3,Cc1nnc(C[C@@H]2C=C(c3ccc(Cl)cc3)c3ccccc3-n3c(C)nnc32)o1,inactive
4,O=C(O)CSc1cc(NS(=O)(=O)c2ccc(Br)cc2)c2ccccc2c1O,inactive
5,CC(=O)OC/C(=C/C(=O)O)CC[C@@H]1C(C=O)=CC[C@@H]2C(C)(C)CCC[C@@]12C,inactive
6,CN(C)CC1CCn2c(c(C3=C(c4cn(C)c5ccccc45)C(=O)NC3=O)c3ccccc32)C1 (stereo not given),inactive
7,Nc1ncnc2c1c(-c1ccc(Oc3ccccc3)cc1)nn2[C@@H]1CCCNC1,inactive
8,CC(=O)[C@H]1CC[C@H]2[C@@H]3CC=C4C[C@@H](OS(=O)(=O)O)CC[C@]4(C)[C@H]3CC[C@]12C,inactive
9,Cc1cc(NC(=O)c2cccc(NC(=O)/C=C/CN(C)C)c2)ccc1Nc1nccc(-c2cccnc2)n1,inactive
10,COc1ccc(NC(=O)c2ccc(-c3ccc(C(=N)N)cc3C)cc2)cc1N1CCN(C)CC1,inactive
11,COC(=O)CC1OC(C)C2=C(O)c3c(O)cccc3C(=O)C23OC13 (stereo not given),inactive
12,N#Cc1ccc(Nc2nc(-c3ccc(O)cc3O)cs2)cc1C(F)(F)F,inactive
13,Cc1nc(C#Cc2ccnc(Cl)c2)c(C)n1-c1ccc(F)cc1,inactive
14,CCCc1cc2c(N3CCN(C4=NCC(C)(C)S4)CC3)ncnc2s1,inactive
15,CCNC(=O)C#Cc1ccc2c(C(=Nc3ccc(CN(C)C)cc3)c3ccccc3)c(O)[nH]c2c1,inactive
16,COc1cccc(-c2cn(-c3ccc(CCN4CCC(O)CC4)cc3)c3ncnc(N)c23)c1,inactive
17,Nc1nc(NC2CC2)cc(-c2cccc(Cl)c2Cl)n1,inactive
18,O=C(Nc1ccc(C(F)(F)F)cn1)N1CCN(c2ncccc2C(F)(F)F)CC1,inactive
